Screen size: about 5,500 compounds; about 2,000 (36%) were called active. Another 18% or so got no clear call; they are omitted. Cut-off read from the data, not from the text of the source: active = normalized growth mostly below about 0.91 (no sharp cut-off); inconclusive = no clear call, values can overlap the other calls; inactive = mostly above about 0.92. The list shows a part of the results.
Test: chemical genetic growth profiling, strain panel (AID 1159580);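 note: tested at 20 µM; growth read once vehicle control cultures reached saturation at 30 °C; 1 = growth at the plate median or of vehicle wells; lower values mean less growth of the strain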
Settings: S. cerevisiae deletion strains, growth OD

Measured: normalized growth

CCOC(=O)c1ccc2oc3ccc(O)cc3c(=O)c2c1
inactive: locus YAL013W, strain DEP1, stronger effect = lower value 0.948 | locus YBR229C, strain ROT2, stronger effect = lower value 0.982 | locus YDL101C, strain DUN1, stronger effect = lower value 0.982 | locus YDL134C, strain PPH21, stronger effect = lower value 1 | locus YDR150W, strain NUM1, stronger effect = lower value 0.973 | locus YEL061C, strain CIN8, stronger effect = lower value 0.97 | locus YGR078C, strain PAC10, stronger effect = lower value 1 | locus YHR030C, strain SLT2, stronger effect = lower value 0.826 | locus YHR087W, strain rtc3, stronger effect = lower value 0.937 | locus YJL187C, strain SWE1, stronger effect = lower value 0.956 | locus YJR043C, strain POL32, stronger effect = lower value 0.977 | locus YJR075W, strain HOC1, stronger effect = lower value 1.01 | locus YKL190W, strain CNB1, stronger effect = lower value 0.979 | locus YLR039C, strain RIC1, stronger effect = lower value 1 | locus YLR058C, strain SHM2 (second series), stronger effect = lower value 0.988 | locus YLR085C, strain ARP6, stronger effect = lower value 0.864 | locus YLR262C, strain YPT6, stronger effect = lower value 0.99 | locus YML094W, strain GIM5, stronger effect = lower value 0.913 | locus YMR219W, strain ESC1, stronger effect = lower value 1 | locus YMR263W, strain SAP30, stronger effect = lower value 0.949 | locus YMR307W, strain GAS1, stronger effect = lower value 0.814 | locus YNL153C, strain GIM3, stronger effect = lower value 0.973 | locus YNL298W, strain CLA4 (second series), stronger effect = lower value 0.956 | locus YNL322C, strain KRE1, stronger effect = lower value 1.01 | locus YNR030W, strain Alg12, stronger effect = lower value 0.939 | locus YOL006C, strain TOP1, stronger effect = lower value 0.945 | locus YPL055C, strain LGE1, stronger effect = lower value 0.88 | locus YPL241C, strain CIN2, stronger effect = lower value 0.908 | locus YPR135W, strain CTF4, stronger effect = lower value 0.872

Source: PubChem BioAssay AID1159580 (chemical genetic matrix, 2015)
